biological target: PML; assay: pooled miR-30 sensor sort-seq; sequence = guide strand; conditions: shRNA
Note: reference of the scale not given here.

Sequence | sensor-assay potency score (higher = more potent)
TTGTATTGGAGACATCCTCTCC | -0.965
TTCTTGAGTTTGAAGCTGCTGG | -0.233
TACAGCTGCATCTTTCCCCTGG | 0.227
TCCATCTTGATGACCTTCCTGG | -0.889
TCGTGCTTGAGGAACCACTGGT | 0.0745
TATCTTTCTACATGGATGGAGT | -0.448
TATTGGAGACATCCTCTCCATA | -1.32
AAGTCTGAGAGTCACCTGCTGT | -0.995
TTGTATTGGAGACATCCAGGTC | -0.853
TTCATTGTCAATCTTGAGGTCA | 0.253
TTTCTCGCCAGGTAGGTCTGGG | 0.0297

biological target: PNPLA3; assay: as above; conditions: shRNA

Sequence | sensor-assay potency score (higher = more potent)
TATCGCACGCCTCTGAAGGAAG | -1.42
ATTACATAAGACATTATCCTAA | -0.605
TCTTGCTCATGTATCCACCTTT | -0.0736
TTACATAAGACATTATCCTAAT | -0.725
TAGCAGCTCATCTCCCTCCAGC | -1.05
TTGCTTAAGTTGAAGGATGGAT | -0.584
TTTGCAGAGACCCTGTCGGAGG | -0.649
TCTGCTTTGGTCTCTGCTGGAC | -0.599
TTCGTGGACTTGACTTTAGGGC | -0.495
TAGAAGGGGATGAAGCAGGAAC | -0.79
TAGCAAGTTGCAAATCTTGCTC | -0.46
TAAGACATTATCCTAATGGGTA | -0.331

biological target: POLG; assay: as above; conditions: shRNA

Sequence | sensor-assay potency score (higher = more potent)
TTGGCTGCTATCCACAGACTGC | -1.02
ATTACAGCTATTACCATCCTTG | -0.0536
TTGTAGGCAAACATGCACCTGG | 0.0528
TTAAACTGCATTAGTAAGCGCT | -0.404
TTATTGAACATTTCTGACTCTG | 0.362
TATGGCACTATTGTCAGTGAGC | -0.848
TTGAACATTTCTGACTCTGTGC | 0.0886
TATTGAACATTTCTGACTCTGT | 0.187
TTCCTCATCATAGTCGGGGTGC | 0.36
TAATCCAGTTCTTCTACCGTTT | -0.468
TTTAGGTGTGACCCGCATCTGC | -1.03
TTGTCCTGTAGTCCACACCGAT | -1.34

biological target: POLH; assay: as above; conditions: shRNA

Sequence | sensor-assay potency score (higher = more potent)
TATCAATCTGAAGAGAATCGAG | -0.521
TAGCTTTTGTAGTCTCTCTTGT | -0.253
TTTAGAGGATTCTTCTAGCTTC | 0.456
TTACAGTTCTTGATGACAGTAA | 0.425
ATAACTTCTTAGCATCATCTGC | -0.998
